Measured values reported in PubChem BioAssay (NCI).
About 83,000 compounds went through this panel and 20% of them were active in at least one assay; those are over-represented in the sample as a whole.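 How to read the values: 0–100, growth inhibition (40 = 60% inhibited); 0, no net growth; -100 to 0, cell death (-40 = 40% of starting cells died; -100 = all dead).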 The source made the active and inactive calls. How the source made its calls: active means growth percent below 10; inactive means the rest.

Columns and labels:
Test in all cases: NCI-60 one-dose screen, 48 h (100 = growth as untreated, 0 = no growth, -100 = all killed)
Settings in all cases: 10 µM unless noted
[1] = tested on: NCI-H23 lung
[2] = tested on: NCI-H226 lung
[3] = tested on: NCI-H322M lung
[4] = tested on: HOP-62 NSCLC
[5] = tested on: NCI-H460 lung
[6] = tested on: HOP-92 NSCLC
[7] = tested on: NCI-H522 lung
[8] = tested on: A549/ATCC NSCLC
[9] = tested on: 786-0 renal
[10] = tested on: COLO 205 colon
[11] = tested on: DU-145 prostate
[12] = tested on: K-562 leukemia
[13] = tested on: MALME-3M melanoma
[14] = tested on: MDA-MB-231 breast
[15] = tested on: RXF 393 renal
[16] = tested on: SF-268 CNS
[17] = tested on: SF-295 CNS
[18] = tested on: UACC-257 melanoma
[19] = tested on: M14 melanoma

Measured: growth

O=C(CCCN1CCOCC1)Nc1ccc(Cn2nnc3c2C(=O)c2nnn(Cc4ccc(NC(=O)CCCN5CCOCC5)cc4)c2C3=O)cc1
active: [1] -6.94% | [6] -20.9% | [7] -34.9% | [10] -70.5% | [13] -74.3% | [14] 5.78% | [18] -88%
inactive: [2] 97.8% | [3] 21% | [4] 73.9% | [5] 22.4% | [8] 83.8% | [9] 101% | [11] 82.3% | [12] 20.9% | [15] 84.5% | [16] 23.4% | [17] 79.3% | [19] 60.6%

COc1ccc(C(=O)c2sc3nc4c(c(C(F)(F)F)c3c2N)CN(C(C)=O)CC4)cc1OC
inactive: [1] 90.5% | [2] 78.2% | [3] 93.1% | [4] 87% | [5] 95.8% | [7] 78.5% | [8] 91% | [9] 91.9% | [10] 92.4% | [11] 104% | [12] 78.2% | [13] 88% | [14] 63.8% | [15] 74.7% | [16] 85% | [17] 86.2% | [18] 99.2% | [19] 100%
active: [6] -0.986%

O=C(COCc1c(-c2ccccc2)no[n+]1[O-])Nc1ccc(C(=O)/C=C/c2ccc3c(c2)OCO3)cc1
inactive: [1] 101% | [2] 96.6% | [3] 113% | [4] 108% | [5] 112% | [6] 73.2% | [7] 140% | [8] 85.4% | [9] 113% | [10] 120% | [11] 116% | [12] 92.4% | [13] 123% | [14] 101% | [15] 95.9% | [16] 97.9% | [17] 103% | [18] 93.3% | [19] 109%

COc1ccc2nc3cc(Cl)ccc3c(N3CCN(c4nccc(NCc5ccccc5)n4)CC3)c2c1
inactive: [1] 73.2% | [2] 96.4% | [3] 89.4% | [4] 35.9% | [5] 89.9% | [6] 69.1% | [8] 78.3% | [9] 79% | [10] 82.1% | [11] 78.7% | [12] 33% | [13] 113% | [14] 67.5% | [15] 42.2% | [16] 72.3% | [17] 81.6% | [18] 88% | [19] 96.3%
active: [7] -0.14%

NC(=S)N/N=C/c1ccc(OCc2ccccc2)cc1
active: [7] -24.1%
inactive: [1] 84% | [2] 61.1% | [3] 79.9% | [4] 93.8% | [5] 86.7% | [6] 48.5% | [8] 68.4% | [9] 41.7% | [10] 56.9% | [11] 85.3% | [12] 43.7% | [13] 56.2% | [14] 69.9% | [15] 52.4% | [16] 80.9% | [17] 96% | [18] 60.7% | [19] 71.6%

COc1ccc(C(=O)/C=C/c2cc3ccccc3[nH]c2=O)cc1
active: [5] 3.4% | [7] -31% | [11] -26.7%
inactive: [1] 11.9% | [2] 64.5% | [3] 61.5% | [4] 29.7% | [6] 34.6% | [8] 42.3% | [9] 33.5% | [10] 66.9% | [12] 16.7% | [13] 74.2% | [14] 56.3% | [15] 16.6% | [16] 28.9% | [17] 48.9% | [18] 59.1% | [19] 59.6%

c1ccc2sc(SCCCn3ccnc3)nc2c1
inactive: [1] 81.4% | [2] 74.8% | [3] 98.7% | [4] 99.7% | [5] 97.8% | [6] 78.9% | [7] 50.4% | [8] 74.9% | [9] 104% | [10] 98.2% | [11] 101% | [12] 103% | [13] 96.1% | [14] 89.6% | [15] 95.2% | [16] 98.4% | [17] 97.4% | [18] 87.3% | [19] 102%

CCOC(=O)c1c2c(n3ccc(NC(=O)CCN(CC)CC)cc13)C(=O)c1ncccc1C2=O
active: [1] 0.0285% | [5] -20.4% | [7] 6.16%
inactive: [2] 75.1% | [3] 73.4% | [4] 31.4% | [6] 82.1% | [8] 36.2% | [9] 50.1% | [10] 54.1% | [11] 66.5% | [12] 49.7% | [13] 76.9% | [14] 42.4% | [15] 67.2% | [16] 41.9% | [17] 38% | [18] 57.3% | [19] 49.7%
